Assay results reported in PubChem BioAssay (NCI).
Values joined by “and” are separate entries in the source; they are usually repeats but may differ in a detail not shown here. Equal values may be shown once. The panel holds about 83,000 compounds, 20% with a hit somewhere; the sample as a whole holds those more often.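 Percent growth is the endpoint: 0 to 100 indicates growth inhibition (40 means 60% inhibition), 0 means no net growth, and negative values indicate cell death.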 Active and inactive are the calls of the source. Where a SMILES comes first, the peptide text is derived from it. The star is where a group is joined. Trt = c1ccc(C(c2ccccc2)(c2ccccc2)*)cc1; Cbz = O=C(OCc1ccccc1)*

Each compound was assayed on HCT-116 colon (assay: NCI-60 one-dose screen, 48 h (100 = growth as untreated, 0 = no growth, -100 = all killed)). Conditions: 10 µM.
Procedure: Growth inhibition of the HCT-116 human tumor cell line is measured as a screen for anti-cancer activity. Cells are grown in 96 well plates and exposed to the test compound for 48 hours. Compounds are tested at a single concentration, which is 10^-5 M for most compounds. The reported endpoint is percent growth (GI% or GIPRCNT), where numbers from 0 - 100% represent growth inhibition, and numbers from -100% - 0 represent cell death. For example, a value of 40 represents 60% growth inhibition. A value of 0 means no net growth occurred over the course of the experiment. A value of -40 indicates 40% of cells at the beginning of the experiment died by the end of the experiment. A value of -100 means all cells are dead at the end of the experiment.
NCI-60 Human Tumor Cell Lines Screen was performed using the standard one-dose NCI protocol, which is described in more detail at https://dtp.cancer.gov/discovery_development/nci-60/default.htm.
Compounds with GIPRCNT values below 10 were considered active. Activity score was based on GIPRCNT using the following formula: […]
Score is 0 for GIPRCNT values of 100 or above, 50 for GIPRCNT values of 0, and 100 for GIPRCNT values of -100.

Compound | growth
O=C(Nc1c(Cl)cccc1Cl)Oc1cccc2cccnc12 | 14.3% (inactive)
O=C(Nc1cccc(Br)c1)Oc1cccc2cccnc12 | 92.7% (inactive)
COc1ccc(-c2cscc2N)cc1 | 73.3% (inactive)

Same assay, conditions: 10 µM unless noted

Compound | growth
CC1=CC(O)C2CC1C2(C)C (stereo not given) | 103% (inactive)
O=C(/C=C\c1ccccc1)N1c2ccccc2CC1c1c[nH]c2ccccc12 (stereo not given) | 23.1% (inactive)
COC(=O)c1nc(=S)[nH]c(C(=O)OC)c1C(=O)c1ccccn1 | 17.9% (inactive)
N#CSCc1ccc(Cl)c(CSC#N)c1 | 13.6% (inactive)
CC(C)(C)c1ccc(O)c(C2CCCCC2)c1 | 95% (inactive)
Cn1c2c(c3ccccc31)CCN1C[C@@H]3CCCC[C@H]3C[C@@H]21 | -10.1% (active)
CN1c2ccccc2C(C)(C)C12C=Cc1cc(O)ccc1O2 (stereo not given) | 67.9% (inactive)
CC1OC(OC2C(OC3CCC4(C)C(CCC5(C)C4CC=C4C6CC(C)(C)CCC6(CO)C(O)CC45C)C3(C)C)OC(C(=O)O)C(OC3OC(COC4OC(CO)C(O)C(O)C4O)C(O)C(O)C3O)C2O)C(O)C(O)C1O (stereo not given) | -88% (active)
O=C1C2=C(Nc3cc([N+](=O)[O-])ccc3N2)OC1c1c2ccccc2cc2ccccc12 (stereo not given) | 15.5% (inactive)
CC(C)(C)CC(C)(C)c1ccc(OCCSC(=N)N)cc1 | -12.2% (active)
O=C(/C=C/C=C/c1ccccc1)c1ccco1 | 36.3% (inactive)
S=C(NCCNC(=S)[S][Sn]([c]1ccccc1)([c]1ccccc1)[c]1ccccc1)[S][Sn]([c]1ccccc1)([c]1ccccc1)[c]1ccccc1 | -82.8% (active)
O=C1c2ccccc2C(=O)N1c1ccccc1 | 105% (inactive)
CCCCCCC(C)c1ccccc1O (stereo not given) (tested in a mixture with another compound) | 111% (inactive)
C1=C(c2ccccc2)C(c2ccc(OCCN3CCCCC3)cc2)Oc2ccccc21 (stereo not given) | 46.6% (inactive)
O=C(Nc1ccccc1)Oc1c(Cl)c(Cl)c(Cl)c(Cl)c1Cl | 105% (inactive) and 101% (inactive)
CN(C)c1ccc(N=Nc2cccc3ccccc23)cc1 | 75.2% (inactive)

Compound | growth
O=C(Nc1ccc(F)cc1)ON=C1CCCCC1 | 99.2% [100 µM] (inactive)
Cc1ccc2nc(C[n+]3ccc4ccccc4c3)ccc2c1 | 53.5% (inactive)
Cc1ccc(N=C=C(c2ccccc2)c2ccccc2)cc1 | 15.9% (inactive)
c1ccc2c(c1)Nc1cc3ccccc3cc1N2 | 26.4% (inactive)
Cc1cc2nc(CS)[nH]c2cc1C | 58.1% (inactive)
Oc1ccc(/C=N/NC(=S)Nc2ccccc2)nc1 | 21% (inactive)
N#CC1C(=O)SC2c3ccccc3C(=O)c3ccccc3C12 (stereo not given) | 102% (inactive)
N#Cc1ccc([N+](=O)[O-])o1 | 92.6% (inactive)
CCC(CC)COC(=O)c1ccc(O)c(O)c1 | 72.6% (inactive)
CN(C)C(=O)SC1=C(c2c(Cl)cccc2Cl)C(=O)c2ccccc21 | -64.6% (active)
C/C=C1\SC(=S)NC1=O | 96.9% (inactive)
CCCCCCCCCCCCCCCCN(CC)CC | -52.5% (active)
CCN(CC)CCOc1ccc(-c2nc3cc(Cl)ccc3s2)cc1 | -69.3% (active)
NC(N)=N/N=C/c1ccc([N+](=O)[O-])o1 | 89% (inactive)
COC(=O)C(CSC(c1ccccc1)(c1ccccc1)c1ccccc1)NC(=O)C(CC(N)=O)NC(=O)OCc1ccccc1 (stereo not drawn) (Cbz-Asn-Cys(Trt)-OMe; configuration not given here) | 12.7% (inactive)
COc1ccccc1/C=C\C(=O)c1ccccc1 | 22% (inactive)
Oc1c(Cl)c2ccccc2c2ccccc12 | 101% (inactive)

Same assay, conditions: 100 µM

Compound | growth
O=C(Nc1c(Cl)cccc1Cl)Oc1cccc2cccnc12 | 8.1% (active)
O=C(Nc1cccc(Br)c1)Oc1cccc2cccnc12 | 1.93% (active)
COc1ccc(-c2cscc2N)cc1 | 26.4% (inactive)
